Screening results from PubChem.
The list is not random: actives were taken first. Their share in the collection is about 2.4%.
D2 PAM-1 = positively modulates the human D2 dopamine receptor allosterically; P14416; 340,000 tested, 0.34% active; AID 485347; potentiation, % at 10 µM; HEK293 T-REx D2, calcium flux, EC20 dopamine potentiation;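 active means potentiation over 3 SD above the plate norm, cut at about 30% in these data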; further: 0% is about no effect
Target sequence (P14416 whole entry, looked up): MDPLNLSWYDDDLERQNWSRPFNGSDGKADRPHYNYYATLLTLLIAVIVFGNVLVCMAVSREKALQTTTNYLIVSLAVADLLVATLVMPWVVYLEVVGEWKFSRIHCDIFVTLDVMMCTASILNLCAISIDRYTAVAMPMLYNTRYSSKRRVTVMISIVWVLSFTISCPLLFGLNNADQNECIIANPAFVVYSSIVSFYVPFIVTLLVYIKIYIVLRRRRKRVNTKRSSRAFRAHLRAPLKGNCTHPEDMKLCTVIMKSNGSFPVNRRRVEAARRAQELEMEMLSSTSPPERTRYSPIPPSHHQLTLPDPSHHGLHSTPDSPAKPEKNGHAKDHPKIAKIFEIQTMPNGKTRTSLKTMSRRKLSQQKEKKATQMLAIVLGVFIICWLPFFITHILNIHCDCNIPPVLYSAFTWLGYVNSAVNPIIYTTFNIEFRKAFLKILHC
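Cells plated with tetracycline inducer and held overnight at 30 C; calcium dye loaded 30–90 min at room temperature; baseline taken, compound added and read 180 s; EC20 dopamine then added and read 180 s.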
D2 PAM-2 = human D2 receptor positive allosteric modulation; 360,000 tested, 0.23% active; potentiation, % (no concentration beside the values); DiscoveRx D2 beta-arrestin cells, luminescence, 90 min; 100% = 57 uM dopamine signal; AID 624464; P14416; in the data active means potentiation above about 50%; inconclusive means mostly about 30% to 49%
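PathHunter beta-arrestin assay in DiscoveRx D2 cells. Compounds were added with an EC20 of dopamine (50 nM final) for 90 min at 37 deg C. Luminescence was read 1 h after detection reagent, with 57 uM dopamine as the EC100 control.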
D2 ag-1 = agonists of human D2 dopamine receptor; P14416; HEK293 T-REx D2 cells, calcium flux agonist mode; activation, % at 2 µM; 340,000 tested, 0.53% active; AID 485358;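 active means activation over 3 SD above normal in the single-dose calcium agonist read, cut at about 30% in these data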; further: 0% is about no effect
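Tetracycline-induced HEK293 Trex cells with D2 receptor force-coupled to calcium signaling, plated overnight at 30 C and loaded with no-wash calcium dye. Calcium flux read kinetically for 180 s after compound addition; responses flag agonists.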
D2 ag-2 = activates the human D2 dopamine receptor. AID 624465. P14416. activation, % (test concentration not listed). DiscoveRx PathHunter D2 beta-arrestin, luminescence, 90 min; 100% = 57 uM dopamine signal. 360,000 tested, 0.084% active; in the data active means activation above about 40%; inconclusive means between about 15% and that limit
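Agonist mode: compounds alone added to overnight-plated D2 PathHunter cells for 90 min at 37 C, with 57 uM final dopamine (EC100) defining full response. Beta-arrestin recruitment detected by chemiluminescent reagent, read after 1 h at ambient temperature.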
D2 antag = D2 dopamine receptor (human) antagonism; HEK293 TREx D2 cells, calcium flux, dopamine EC80; P14416; AID 485344; inhibition, % at 10 µM; 340,000 tested, 2% active; in the data active means inhibition above about 30%; inactive means below that, where a call was filed; further: 0% is about no effect
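HEK293 T-REx D2 cells, tet-induced, calcium dye no-wash. Cpd pintool add, 180 s kinetic, then EC80 DA, 180 s kinetic. Ca flux read.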
* marks the source's active call; other numbers are inactive results; ? = inconclusive; nt = no result shown.

SMILES	D2 PAM-1	D2 PAM-2	D2 ag-1	D2 ag-2	D2 antag
CC(C)(C)C(=O)NC1CCN(C(=O)N2CCCC2)CC1	nt	5	1	2	32*
O=C(c1cnccn1)N1CCCC(N2CCN(c3cccc(Cl)c3)CC2)C1 (configuration not stated)	-3	-20	37*	5	8
COc1ccc(N2CC(NC(=O)c3ccc4c(c3)OCO4)CC2=O)cc1 (configuration not stated)	6	nt	-5	nt	nt
COc1ccc([C@H]2N[C@]3(CCCN(Cc4ccc(F)cc4)C3=O)[C@H]3C(=O)N(C)C(=O)[C@@H]23)cc1	nt	7	nt	-7	nt
O=C1CCSc2ccc(S(=O)(=O)Nc3cccc(C(F)(F)F)c3)cc2N1	-2	nt	1	nt	nt
CCOc1ccc(C(=O)NCC(c2ccc3c(c2)OCO3)N2CCN(c3ccccc3F)CC2)cc1 (configuration not stated)	-3	nt	9	nt	nt
CCCN1CCN(C(=O)Nc2cccc(C(F)(F)F)c2)CC1	-11	-15	-1	-3	52*
Cc1cnc(C(=O)Nc2ccccc2-c2nnn(CC(=O)NC3CCCC3)n2)cn1	-2	-18	0	2	30*
CCc1c(C)sc(NC(=O)c2cc(-c3ccc(OC)cc3)on2)c1C#N	-8	nt	0	nt	nt
CCCc1ccc(OCC(O)CN2CCc3ccccc3C2)cc1 (configuration not stated)	nt	-83	nt	1	nt
COc1ccccc1-c1cc(C(=O)N/N=C/c2ccoc2)c2ccccc2n1	-21	-15	-1	-3	79*
CC1(C(=O)NS(=O)(=O)c2ccccc2Cl)CCN1C(=O)C1(c2ccc(Cl)cc2)CCC1 (configuration not stated)	nt	-1	nt	-3	nt
COc1cc2c(cc1OC)C(=O)C(Br)CC2 (configuration not stated)	nt	-6	nt	46*	nt
Cc1ccc(C(=O)NCC(=O)NC23CC4CC(CC(C4)C2)C3)cc1	-8	-9	30*	-5	12
CN1CCc2nc(SCCOc3ccccc3)c(C#N)cc2C1	nt	-23	0	-3	31*
CN(C)S(=O)(=O)c1ccc(NC(=O)CN2CCC(Cc3ccccc3)CC2)cc1	-6	-3	2	-2	-1
Cc1c(C(=O)NCc2ccccc2Cl)sc2ncnc(N(C)C3CCCCC3)c12	-8	nt	1	nt	nt
CC(C)C(NS(=O)(=O)c1ccc2c(c1)oc(=O)n2C)C(=O)N1CCN(C2CCCCC2)CC1 (configuration not stated)	2	-3	1	-1	31*
COC(=O)c1c(-c2cccs2)csc1NC(=O)c1cc(OC)c(OC)c(OC)c1	9	nt	1	nt	nt
CC(C)N(Cc1ccccc1)C(=O)CC(=O)N(Cc1ccccc1)C(C)C	35*	-11	0	-2	1
Cn1c(=O)oc2cc(S(=O)(=O)N3CCC4(CC3)OCCO4)ccc21	-1	2	2	0	4
CCOC(=O)N1CCN(C(=O)c2c(O)c3cccc4c3n(c2=O)CC4)CC1	37*	-2	0	-5	15
O=C(CCn1c(=O)c2cccn2c2cccnc21)Nc1ccccc1C(F)(F)F	1	nt	nt	nt	nt
CC(CCc1ccccc1)NCC(O)COc1ccccc1 (configuration not stated)	-30	-9	35*	5	55*
COc1cc(-c2nnc3sc(C4CCCCC4)nn23)cc(OC)c1OC	69*	-35	0	-2	-1
SMILES	D2 PAM-1	D2 PAM-2	D2 ag-1	D2 ag-2	D2 antag
COc1cc(CNc2ccc(O)cc2)cc(Br)c1OCc1ccccc1F	6	77*	-2	?	2
O=C(COC(=O)c1ccc([N+](=O)[O-])cc1Cl)NCc1ccco1	0	7	0	8	-5
N#Cc1c(-c2ccco2)cc(-c2ccccn2)nc1N	36*	-7	0	0	-10
CCOc1ccc(NC(=O)c2cccc(N3CCCS3(=O)=O)c2)cc1	3	nt	0	nt	nt
COc1ccc(-n2c(-c3ccc(C)cc3)cc3c2CC(C)(C)CC3=O)c(OC)c1	-6	nt	0	nt	nt
CCc1nnc2c(Nc3ccc(N(CC)CC)cc3C)nc3ccccc3n12	-1	nt	0	nt	nt
CSc1ccc(C2c3c(oc4cc(C)cc(C)c4c3=O)C(=O)N2CCO)cc1 (configuration not stated)	nt	nt	0	nt	nt
CCN1/C(=C/C=C/c2sc3ccccc3[n+]2CC)Sc2ccccc21	nt	-23	nt	-7	nt
c1ccc(-c2onc3cc4c(cc23)OCCO4)cc1	4	117*	-1	?	-1
CC(=O)Nc1cccc(Oc2ncnc3scc(-c4ccc(C)cc4)c23)c1	-6	7	1	5	34*
Cc1cccc(OC(C)C(=O)N2CCC(c3nc4ccccc4o3)CC2)c1C (configuration not stated)	16	nt	1	nt	nt
O=C(NCc1cccnc1)c1ccc(-c2ccccc2[N+](=O)[O-])o1	-20	-13	-2	2	85*
O=C1CCCN1Cc1ccccc1	1	-6	0	-6	30*
COc1ccc(C2C(C(=O)O)CCC(=O)N2c2ccc(OC)cc2)cc1 (configuration not stated)	4	-7	0	-2	18
COc1cc2[nH]cc(C(=O)NCc3ccccc3)c(=O)c2cc1OC	15	-4	1	5	10
NC(=O)c1cc2ccccc2o/c1=N/NC(=O)c1cccc(Cl)c1	5	2	-1	-4	49*
CC1(C)CC(NCc2ccccc2)CCO1 (configuration not stated)	38*	-8	1	-3	-13
Cc1cc(=O)oc2cc(OC(C)C(=O)NC3CCCC3)ccc12 (configuration not stated)	-16	-5	1	5	2
COc1ccccc1-c1nc(SCC(=O)NCc2ccc(C)cc2)c2c(=O)n(C)c(=O)n(C)c2n1	-3	nt	1	nt	nt
O=C(c1ccccc1)c1ccc(O)cc1O	-3	-8	11	-6	-4
COC(=O)c1[nH]c2ccc(Cl)cc2c1NC(=O)C1CC1	-2	-4	0	1	-14
O=C(COC(=O)c1ccc(O)cc1)Nc1cc(C(F)(F)F)ccc1Cl	-3	-4	3	6	0
CCc1ccc(NC(=O)CSc2nc3c(sc4ccccc43)c(=O)n2CCCOC)cc1	14	nt	0	nt	nt
COc1ccc(N(CC(=O)N2CCN(c3cccc(OC)c3)CC2)S(=O)(=O)c2c(C)noc2C)cc1	nt	nt	0	nt	nt
Clc1ccc(OCCNCCc2ccccc2)cc1	-22	-6	3	0	54*
O=C(CCC(=O)N1CCOc2ccc(Cl)cc21)NCCCN1CCN(c2ccccc2F)CC1	-15	-11	36*	1	86*
